# Hits are enriched below; roughly 4% of the tested compounds scored in any of these assays.
# CF NFkB inh = blocks PAF-induced NF-kB reporter in cystic fibrosis cells | KKLEB NF-kB-GFP reporter, GFP fluorescence overnight | inhibition, % at 5 µM | 360,000 compounds, 0.86% hits | AID 588850;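 active means at least 50% inhibition at 5 µM, scaled per plate between neutral and stimulator controls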;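 further: PAF is a Pseudomonas aeruginosa culture filtrate used as stimulus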
# HIF-2a block = HIF-2a inhibition. 360,000 compounds, 0.72% hits. inhibition, % at 18.8 µM. 786-0 RCC cells HIF-2a reporter, luciferase luminescence, overnight;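 active means inhibition of the luminescence signal of 40% or more relative to plate controls, in a single-dose primary screen at 18.75 µM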
# TROY signal inh = TROY signaling inhibition; inhibition, % at 10 µM; 360,000 compounds, 0.98% hits; Q293 LMP1-TROYcd NF-kB luciferase reporter, 4 h;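 active means compounds whose plate-normalised and pattern-corrected inhibition of the luciferase reporter signal at the single screening dose is 50% or more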
# KKLEB cytotox = reduces viability of KKLEB cystic fibrosis airway cells; KKLEB CF airway cells viability, ATPlite luminescence, overnight; stronger effect = lower value; cells stimulated with P. aeruginosa culture filtrate; activity change (cytotoxicity), % at 5 µM; 360,000 compounds, 0.36% hits; AID 602141;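 active means corrected activity change at or below -50% at 5 µM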
# TWEAK-Fn14 inh = inhibitors of TWEAK-Fn14 interaction signaling; AID 1159606; TWEAK-stimulated Fn14 reporter cells, luciferase luminescence, 8 h; inhibition, % at 10 µM; 360,000 compounds, 2% hits; in the data active means inhibition above about 50%
# Peg3 prom inh = Peg3 promoter activity inhibition | HeLa PEG-Prom luciferase reporter, luminescence, overnight | inhibition, % at 20 µM | 360,000 compounds, 1.7% hits;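 active means inhibition of at least 50% at 20 µM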
# Numbers stand for hits; – = inactive; · = no result given.
SMILES,CF NFkB inh,HIF-2a block,TROY signal inh,KKLEB cytotox,TWEAK-Fn14 inh,Peg3 prom inh
CCc1cc2c(-c3ccccc3)cc(=O)oc2cc1OC(C)C(C)=O (centres undefined),–,–,–,–,–,–
CC(C)C(CCNC1CCN(C)CC1)c1ccc(Cl)cc1 (centres undefined),–,–,–,–,–,100
COc1ccc(CNC(=O)C(C)Sc2nc3ccccc3c(=O)n2CCCN2CCOCC2)cc1 (centres undefined),–,–,–,–,–,–
CC(C)(C)c1ccc(C2CC2C(=O)N/N=C\c2ccc[nH]2)cc1 (centres undefined),58,–,–,–,–,–
Cc1cccc(N2CCN(C(=O)CCCn3c(=S)[nH]c4cc5c(cc4c3=O)OCO5)CC2)c1C,–,–,–,–,–,–
S=c1[nH]c2cc(-c3ccccc3)ccc2o1,–,–,–,–,–,–
O=C(CN1C(=O)COc2ccccc21)N(Cc1cccnc1)Cc1cccc(F)c1,–,–,–,–,68,–
C[C@H](CO)N1C[C@H](C)[C@@H](CN(C)Cc2ccncc2)Oc2ncc(Br)cc2C1=O,–,–,–,–,–,–
COc1ccc(C(=O)Nc2nc3cc4c(cc3s2)OCO4)c(OC)c1,–,–,–,-54,–,–
Cc1ccc(-c2cc(C(=O)N/N=C/c3c(C)nn(-c4ccccc4)c3C)n[nH]2)s1,57,–,–,–,51,–
CCCCCc1cc(=O)oc2c(C(CCN3CCCCC3)c3ccc(OC)cc3)c(OC)cc(OC)c12 (centres undefined),53,–,–,-56,–,102
Nc1ccc[n+](CC(=O)c2ccccc2)c1,–,–,–,–,–,–
CC1CCCC(NCC(O)COC(c2ccc(F)cc2)c2ccc(F)cc2)C1C (centres undefined),–,–,–,–,–,104
Cc1[nH]c2ccccc2c1C1=CC(=O)C=CC1=O,74,–,–,–,–,76
CCn1c(N2CCN(C(c3ccccc3)c3ccccc3)CC2)nc2c1c(=O)[nH]c(=O)n2C,–,–,–,–,–,–
CC(=O)Nc1ccc(SCC(=O)NCC2(N3CCCCC3)CCCCC2)cc1,–,–,–,–,–,–
CC1=NNC(=O)/C1=C\c1cn(-c2ccccc2)nc1-c1cccs1,111.8,94.0,87.7,–,109.0,114.8
CC(C)C[C@H]1CNC(=S)N1CC1CCCN1C[C@H](Cc1ccccc1)N1C[C@H](Cc2ccc(O)cc2)N(CC2CCCCC2)C1=S (some centres undefined),–,–,–,–,–,59
CC(=O)c1ccc(OCc2cc(C(=O)N(C)C(C)c3ccon3)no2)cc1 (centres undefined),–,–,–,–,84.3,–
CCNC(=O)COC(=O)c1cc(S(=O)(=O)N2CCCc3ccccc32)ccc1Cl,–,–,–,–,–,–
Cc1nc(N2CCC(C)CC2)c2c(C)c(C(=O)Nc3ccc4c(c3)OCCO4)sc2n1,–,–,–,–,–,–
Cc1cccc(C)c1OCC(=O)Nn1c(C)nc2ccccc2c1=O,–,–,·,–,78,–
CC(C)COc1ccc(-c2nnc(-c3ccco3)o2)cc1,–,–,–,–,57,–
Cc1ccc(/C=N/N2CCN(C3c4ccccc4-c4ccccc43)CC2)s1,–,–,53.7,–,61.6,–
CCSCCCn1[nH]c2ccccc2c1=O,–,–,–,–,–,–
SMILES,CF NFkB inh,HIF-2a block,TROY signal inh,KKLEB cytotox,TWEAK-Fn14 inh,Peg3 prom inh
Cc1ccc(NC(=S)NC(=O)c2ccc(F)cc2)cc1S(=O)(=O)Nc1cccc(Cl)c1,–,–,50.5,–,67.6,–
CCNC(=S)N(Cc1cccs1)Cc1cc2cc(OCC)ccc2[nH]c1=O,–,–,–,–,76.0,–
COc1ccc(CC(=O)NCC(=O)N=Nc2c(O)[nH]c3ccccc23)cc1,–,–,–,–,–,–
O=C1C=C(NCc2ccccc2)c2ccccc2C1=O,–,–,–,–,69,–
O=S(=O)(Nc1ccc2c(c1)OCCO2)c1cccc(F)c1,–,–,–,–,51.8,–
O=C(Nc1ccc(F)cc1F)C1CCCN(c2ncnc3c2nc2n3CCCCC2)C1 (centres undefined),–,–,–,–,–,–
Cc1cccc(N2CCN(CCCNC(=O)C3CCCN(c4ncnc5c4nc4n5CCCCC4)C3)CC2C)c1 (centres undefined),–,–,–,–,–,60.0
CC(Cl)C(=O)NC(=O)NC12CC3CC(CC(C3)C1)C2 (centres undefined),–,–,–,–,–,–
COc1ccc(C(=O)c2coc(-c3ccccc3C(=O)O)c2C(=O)O)cc1,–,–,–,–,–,–

# Bioassay records deposited in PubChem by Sanford-Burnham Center for Chemical Genomics.
